One assay deals with Albumin (Bos taurus) (UniProt P02769). The experiment in a line: bovine serum albumin binders on microarray, profiling panel, artefact control for SMM control protein annotation, biochemical, small-molecule microarray, Alexa647 label, 635/667 nm fluorescence (AID 1118).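 Note: score merges 667 nm emission intensity and signal-to-noise per printed compound spot.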 The following applies: BSA-A647 binding, fluorescence 635 nm, higher = more signal.
The nature of assay [1]: small-molecule microarray binders of probe aXIP, primary screen, biochemical, NeuroSMM set, 635/667 nm fluorescence (AID 1119).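 Note: probe is the protein aXip251-270 applied at 1 µg/mL to compound-printed slides; binding of probe to printed compounds measured as 667 nm fluorescence plus signal to noise.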 The conditions noted are these: higher = more signal, called active from +8 up or from −8 down.
Assay [2] in a line: small-molecule binders of probe aNOTCH3, primary screen, biochemical, small-molecule microarray, 635/667 nm fluorescence (AID 1120).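 Note: probe is a biotin-tagged antibody raised against NOTCH3 rather than NOTCH3 protein; score merges spot fluorescence near 667 nm with spot signal to noise.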 The following applies: higher = more signal.
A short description of assay [3]: small-molecule binders of probe aNOTCH2, primary screen, biochemical, small-molecule microarray, 635/667 nm fluorescence (AID 1121).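 Note: score merges feature fluorescence read at 667 nm with its signal to noise.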 The following applies: higher = more signal.
Assay [4] addresses Carbonic anhydrase 2 (Homo sapiens) (UniProt P00918). The assay can be described thus: CAII small-molecule binders, profiling panel, biochemical, small-molecule microarray, Alexa647-labelled CAII (AID 1122). The conditions noted are these: CAII-A647 binding fluorescence, higher = more signal.
A short description of assay [5]: COS7 lysate on small-molecule microarray, probe aHis, 635 nm (AID 1123).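 Note: z-score combines 667nm fluorescence intensity with signal-to-noise per printed compound spot.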 The conditions noted are these: COS7 cell lysate, fluorescence, higher = more signal.
A short description of assay [6]: compound binding in COS7 lysate, probe aLAP1, primary screen, cell lysate, small-molecule microarray (AID 1124).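 Note: lysate comes from COS7 cells expressing LAP1 and is applied at 0.3 µg/mL; score merges spot fluorescence near 667 nm with signal-to-noise over triplicate slides.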 The following applies: probe aLAP1, fluorescence, higher = more signal.
The test system of another assay is Sam68 (KHDRBS1). The experiment in a line: Sam68 small-molecule binders, primary screen, biochemical, small-molecule microarray, 635 nm fluorescence (AID 1125).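 Note: score merges 667 nm channel intensity with signal to noise over triplicate slides.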 The conditions noted are these: small-molecule microarray binding, higher = more signal.
Assay [7] concerns Chordin-like protein 2 (CHRDL2). The experiment in a line: CHRDL2 small-molecule binders, primary screen, biochemical, small-molecule microarray, 635 nm fluorescence (AID 1126).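 Note: printed compound slides probed with Chrdl2 protein at 4 µg/mL for 1 h at 4 C; score merges 667 nm emission intensity with signal to noise over three replicate slides.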 The following applies: small-molecule microarray binding, fluorescence 635 nm; higher = more signal.
Assay [8] has as its target Concanavalin-A (Canavalia ensiformis) (UniProt P02866). The experiment in a line: ConA small-molecule binders, primary screen, artefact control for SMM control protein annotation, biochemical, small-molecule microarray, Alexa647 label, 635 nm (AID 1127).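 Note: z combines 667 nm emission intensity with signal-to-noise across three replicate slides.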 The following applies: ConA-A647 binding fluorescence, higher = more signal.
The nature of assay [9]: anti-His antibody binders, primary screen, artefact control for SMM control protein annotation, biochemical, small-molecule microarray, 635 nm fluorescence (AID 1128).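 Note: score merges feature fluorescence with signal-to-noise for each printed compound spot.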 The conditions noted are these: anti-His Alexa647 antibody binding, higher = more signal.
Assay [10] relates to Human papillomavirus type 1a E7 protein (residues 1-88). The experiment in a line: HPV1a E7 small-molecule binders, primary screen, biochemical, small-molecule microarray, residues 1-88, 635 nm (AID 1129). The following applies: small-molecule microarray binding, fluorescence 635 nm; higher = more signal.
Assay [11] deals with Focal adhesion kinase 1 (Homo sapiens) (UniProt Q05397). The experiment in a line: small-molecule microarray binders of FAK, primary screen, biochemical, 635/667 nm fluorescence, BSA, DTT (AID 1130).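 Note: composite of spot emission at 667 nm and signal to noise over triplicate slides.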 The conditions noted are these: PTK2 binding, 635 nm fluorescence, higher = more signal.
The test system of assay [12] is Fibrinogen (Alexa647-labelled). The experiment in a line: fibrinogen binders on compound microarrays, profiling panel, artefact control for SMM control-protein annotation, biochemical, small-molecule microarray, 635/667 nm fluorescence (AID 1131).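 Note: z-score merges 667 nm fluorescence with per-spot signal-to-noise over triplicate slides.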 The conditions noted are these: fibrinogen-A647 binding fluorescence, higher = more signal.
For assay [13], the target named is Follistatin (Homo sapiens) (UniProt P19883). The assay can be described thus: follistatin binders on small-molecule microarrays, primary screen, biochemical, small-molecule microarray, 635/667 nm fluorescence (AID 1132). The conditions noted are these: FST binding, 635 nm fluorescence, higher = more signal.
Assay [14] addresses Fibroblast growth factor 2 (Homo sapiens) (UniProt P09038). The assay can be described thus: FGF2 binders on small-molecule microarrays, primary screen, biochemical, small-molecule microarray, 635/667 nm fluorescence (AID 1133). The conditions noted are these: small-molecule microarray binding, FGF2, fluorescence 635/667; higher = more signal.
A short description of assay [15]: mitochondrial membrane potential change in A549 cells, profiling panel, cell-based, JC-1 fluorescence, basal, 24 h, 100 nL (AID 1138).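 Note: A549 lung adenocarcinoma cells under basal conditions with no added stimulus; test concentration not given here.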 The conditions noted are these: higher = more signal.
Another assay relates to Lefty1. The assay can be described thus: Lefty1 binders on small-molecule microarrays, primary screen, biochemical, small-molecule microarray, 635/667 nm fluorescence (AID 1139). The conditions noted are these: small-molecule microarray binding, fluorescence 635/667; higher = more signal.
Assay [16] relates to wheat germ agglutinin (Triticum aestivum), Alexa647-labelled. The assay can be described thus: wheat germ agglutinin binders on compound microarrays, profiling panel, artefact control for SMM control-protein annotation, biochemical, small-molecule microarray, 635/667 nm fluorescence (AID 1140).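 Note: score merges 667 nm feature emission with signal to noise over triplicate slides.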 The following applies: WGA-A647 binding, 635 nm fluorescence, higher = more signal.

The target of assay [17] is Luciferin 4-monooxygenase (Photinus pyralis) (UniProt P08659). The experiment in a line: firefly luciferase enzyme inhibitors, primary screen, biochemical, luminescence, purified enzyme, 2006 set (AID 1141).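 Note: cell-free assay with purified firefly luciferase at 100 ng per well in PBS; test concentration not given here.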 The conditions noted are these: SteadyGlo luminescence, 30 min, higher = more signal, called active from +8 up or from −8 down.

The source made the active and inactive calls.

Chain of Albumin (Bos taurus) (P02769 whole entry, looked up): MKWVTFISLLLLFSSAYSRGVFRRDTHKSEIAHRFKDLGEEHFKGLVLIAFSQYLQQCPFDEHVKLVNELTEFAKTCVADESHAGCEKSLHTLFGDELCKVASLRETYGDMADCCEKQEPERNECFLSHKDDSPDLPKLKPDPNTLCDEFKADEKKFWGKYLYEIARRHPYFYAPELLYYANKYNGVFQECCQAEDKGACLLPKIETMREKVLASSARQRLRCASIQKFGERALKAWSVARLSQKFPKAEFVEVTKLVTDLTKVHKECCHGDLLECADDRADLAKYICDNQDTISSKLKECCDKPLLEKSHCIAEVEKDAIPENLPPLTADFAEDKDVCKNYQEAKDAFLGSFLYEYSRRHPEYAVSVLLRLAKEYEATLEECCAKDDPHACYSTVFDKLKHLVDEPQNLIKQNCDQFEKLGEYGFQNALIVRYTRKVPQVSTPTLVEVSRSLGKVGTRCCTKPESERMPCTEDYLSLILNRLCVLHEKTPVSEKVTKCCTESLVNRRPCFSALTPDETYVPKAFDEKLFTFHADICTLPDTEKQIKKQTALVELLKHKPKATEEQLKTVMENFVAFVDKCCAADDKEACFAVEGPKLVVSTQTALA
Chain of Follistatin (Homo sapiens) (P19883 whole entry, looked up): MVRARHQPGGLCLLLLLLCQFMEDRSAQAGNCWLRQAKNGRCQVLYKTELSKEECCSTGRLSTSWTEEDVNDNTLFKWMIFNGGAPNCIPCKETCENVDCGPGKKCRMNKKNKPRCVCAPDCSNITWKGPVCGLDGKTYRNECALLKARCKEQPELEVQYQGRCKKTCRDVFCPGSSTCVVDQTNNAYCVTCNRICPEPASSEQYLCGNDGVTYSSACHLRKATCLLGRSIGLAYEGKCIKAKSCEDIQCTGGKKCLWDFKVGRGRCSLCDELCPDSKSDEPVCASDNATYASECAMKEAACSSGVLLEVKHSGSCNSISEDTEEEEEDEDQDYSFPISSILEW
Chain of Fibroblast growth factor 2 (Homo sapiens) (P09038 whole entry, looked up): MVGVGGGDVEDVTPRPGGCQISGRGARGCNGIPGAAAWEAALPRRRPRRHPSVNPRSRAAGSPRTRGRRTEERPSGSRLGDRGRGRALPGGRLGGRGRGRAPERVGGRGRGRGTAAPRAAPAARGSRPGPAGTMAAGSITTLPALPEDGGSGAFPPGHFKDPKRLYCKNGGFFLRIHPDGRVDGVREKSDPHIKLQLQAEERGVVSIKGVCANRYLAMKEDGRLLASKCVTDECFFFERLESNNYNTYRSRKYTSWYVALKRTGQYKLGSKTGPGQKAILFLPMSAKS
Chain of Luciferin 4-monooxygenase (Photinus pyralis) (P08659 whole entry, looked up): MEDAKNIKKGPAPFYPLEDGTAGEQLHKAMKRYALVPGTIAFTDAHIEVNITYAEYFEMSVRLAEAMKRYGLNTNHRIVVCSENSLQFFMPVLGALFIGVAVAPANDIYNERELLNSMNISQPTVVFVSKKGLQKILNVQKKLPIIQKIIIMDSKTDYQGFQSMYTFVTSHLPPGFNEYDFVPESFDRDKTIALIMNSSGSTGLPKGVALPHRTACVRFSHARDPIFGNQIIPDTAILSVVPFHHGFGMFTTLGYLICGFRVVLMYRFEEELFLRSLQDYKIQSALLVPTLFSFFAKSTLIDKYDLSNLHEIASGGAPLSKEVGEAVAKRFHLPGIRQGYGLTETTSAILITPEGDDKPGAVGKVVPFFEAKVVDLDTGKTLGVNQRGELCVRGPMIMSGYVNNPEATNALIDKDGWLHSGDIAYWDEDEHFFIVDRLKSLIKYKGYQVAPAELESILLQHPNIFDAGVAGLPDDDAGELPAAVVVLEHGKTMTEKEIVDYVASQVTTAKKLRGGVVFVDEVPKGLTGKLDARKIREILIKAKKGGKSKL
Chain of Concanavalin-A (Canavalia ensiformis) (P02866 whole entry, looked up): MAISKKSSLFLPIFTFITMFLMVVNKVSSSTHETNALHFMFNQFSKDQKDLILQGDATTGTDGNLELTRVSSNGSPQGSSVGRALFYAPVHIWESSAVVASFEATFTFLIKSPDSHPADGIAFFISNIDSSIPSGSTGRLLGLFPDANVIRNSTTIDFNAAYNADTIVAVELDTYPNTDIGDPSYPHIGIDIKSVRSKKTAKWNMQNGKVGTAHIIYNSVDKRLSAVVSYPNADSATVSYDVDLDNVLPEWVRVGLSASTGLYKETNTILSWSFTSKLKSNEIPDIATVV
Chain of Focal adhesion kinase 1 (Homo sapiens) (Q05397 whole entry, looked up): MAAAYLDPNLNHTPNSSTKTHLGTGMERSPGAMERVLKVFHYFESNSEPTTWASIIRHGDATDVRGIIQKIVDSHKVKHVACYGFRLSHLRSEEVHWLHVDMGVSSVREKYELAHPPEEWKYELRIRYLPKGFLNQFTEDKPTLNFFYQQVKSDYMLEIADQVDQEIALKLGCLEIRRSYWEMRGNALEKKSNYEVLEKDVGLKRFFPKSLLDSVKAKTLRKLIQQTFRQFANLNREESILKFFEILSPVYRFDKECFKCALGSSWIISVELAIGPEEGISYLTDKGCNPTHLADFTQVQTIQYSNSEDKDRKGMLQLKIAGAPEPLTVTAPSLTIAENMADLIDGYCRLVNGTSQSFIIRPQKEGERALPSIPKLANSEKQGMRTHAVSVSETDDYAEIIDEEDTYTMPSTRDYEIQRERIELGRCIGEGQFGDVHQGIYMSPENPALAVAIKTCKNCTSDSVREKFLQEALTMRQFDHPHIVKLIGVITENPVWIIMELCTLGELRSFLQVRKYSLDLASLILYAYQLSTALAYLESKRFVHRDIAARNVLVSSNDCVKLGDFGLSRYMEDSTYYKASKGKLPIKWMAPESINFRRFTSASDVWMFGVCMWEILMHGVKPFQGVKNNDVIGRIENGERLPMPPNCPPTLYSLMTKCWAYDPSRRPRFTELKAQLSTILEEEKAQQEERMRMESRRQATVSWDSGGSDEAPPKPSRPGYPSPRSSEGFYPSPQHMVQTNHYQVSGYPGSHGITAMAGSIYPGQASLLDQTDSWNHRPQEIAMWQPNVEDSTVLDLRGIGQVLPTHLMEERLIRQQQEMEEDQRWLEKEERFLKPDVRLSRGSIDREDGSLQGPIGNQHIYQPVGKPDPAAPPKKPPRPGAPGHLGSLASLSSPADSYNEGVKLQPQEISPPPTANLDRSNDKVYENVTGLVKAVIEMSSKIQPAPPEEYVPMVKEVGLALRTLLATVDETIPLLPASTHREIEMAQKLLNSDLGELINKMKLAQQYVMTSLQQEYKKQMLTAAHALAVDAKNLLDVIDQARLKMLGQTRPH

Consider `O=C1[C@H]2[C@H]3[C@H](O)[C@H](O)CC(=NOCc4ccccc4)[C@H]3CC[C@H]2C(=O)N1c1ccc(F)cc1F`, for which the composite z-score was 0.155 with Albumin (Bos taurus); -0.308 in assay [2]; -0.265 in assay [3]; 0.784 in assay [4]; -0.137 in assay [5]; -0.713 in assay [6]. Further, the composite z-score in the assay on Sam68 (KHDRBS1) is -0.626; in [7], 0.0499; in assay [8] it was -0.111; in [9], 0.492; in [10], -0.0368; in [11], 0.145. For the same compound, the composite z-score was -0.898 in assay [12]; -0.273 in assay [13]; 0.0342 in assay [14]; -0.0947 in the assay on Lefty1; 0.146 in [16]. The composite Z-score in assay [1] is -0.801 (inactive). Moreover, the values for the z-score in [15] and in assay [17] were -0.206 and 0.522 (inactive), respectively.

Take `CCCCCN1CC=CC23O[C@@H]4C=CCOC(=O)[C@@H]4[C@H]2C(=O)N(CCCCCCO)[C@@H]3C1=O` (stereo not given in full): the composite z-score was 0.798 with Albumin (Bos taurus); -0.306 in [2]; -0.0811 in [3]; 0.81 in assay [4]; 0.629 in assay [5]; 0.902 in assay [6]. Besides, the composite z-score was -0.662 with Sam68 (KHDRBS1); -1.21 in [7]; -0.367 in assay [8]; 0.309 in assay [9]; -0.381 in [10]; -0.236 in [11]. The composite z-score in [12] is -1.04; in [13], -2.23; in assay [14] it was -1.49; in the assay with Lefty1 it was -1.05; in assay [16], -0.416. Besides, the composite Z-score in [1] was 0.401 (inactive). Also, the z-score in assay [15] was 0.421; in assay [17], 0.294 (inactive).

`O=C1O[C@@H](c2ccccc2)[C@@H](c2ccccc2)N2[C@@H](c3ccccc3OCCO)[C@]3(C(=O)Nc4ccc(C#CCCO)cc43)[C@@H](C(=O)O)[C@H]12`: the composite z-score with Albumin (Bos taurus) was 0.682; in [2], 1.14; in assay [3], 0.473; in [4], 0.58; in assay [5], 1.51; in assay [6], 0.133. The composite z-score worked out at 1.2 in the assay on Sam68 (KHDRBS1); 0.553 in assay [7]; 1.15 in [8]; 2.14 in [9]; 1.18 in assay [10]; 0.459 in assay [11]. The composite z-score in assay [12] came out at 0.923; in [13], 0.89; in [14] it was 0.598; with Lefty1 it was 1.37; in assay [16], 0.365. In addition, the composite Z-score in [1] is 0.215 (inactive). For the same compound, the z-score in assay [15] was -0.406; in assay [17], -0.703 (inactive).

For `CN1C(=O)C2C=CC(C(O)c3ccc(Br)cc3)N(N(c3ccccc3)c3ccccc3)C2C1=O` (stereo not given), the composite z-score with Albumin (Bos taurus) was 0.296; in assay [2], -0.0003; in assay [3] it was -0.0976; in [4] it was 0.106; in assay [5] it was 1.04; in assay [6] it was -0.068. Besides, the composite z-score is 0.676 in the assay on Sam68 (KHDRBS1); -0.815 in assay [7]; 0.951 in [8]; 0.373 in assay [9]; 0.77 in [10]; 0.704 in assay [11]. In addition, the composite z-score is 0.312 in assay [12]; 0.502 in [13]; -0.538 in [14]; -0.409 with Lefty1; 0.585 in [16]. In addition, in assay [1], the composite Z-score is 0.49 (inactive). Also, the z-score was 1.34 in assay [15] and -0.495 (inactive) in assay [17].

On to `C=CC[C@]1(C(=O)NCc2ccccc2)N=C(c2ccc(OCCCO)cc2)O[C@H]1c1ccccc1`, for which the composite z-score with Albumin (Bos taurus) is 0.866; in assay [2], 0.0488; in [3], -0.123; in assay [4] it was 0.69; in [5], 2.65; in assay [6], 0.308. The composite z-score in the assay on Sam68 (KHDRBS1) was 1.28; in [7], -0.911; in assay [8] it was 0.691; in assay [9], -0.158; in assay [10], 1.22; in assay [11] it was 0.115. Moreover, the composite z-score was 0.632 in [12]; 0.431 in [13]; -0.35 in assay [14]; -0.0085 in the assay on Lefty1; 0.366 in assay [16]. Further, the composite Z-score in [1] was -0.275 (inactive). For the same compound, the z-score is 0.453 in [15] and 0.185 (inactive) in assay [17].

Regarding `CC(C)=NOCc1ccc(-c2cc(-c3ccccc3)no2)cc1`, the composite z-score in the assay with Albumin (Bos taurus) is -0.205; in assay [2] it was -0.0984; in assay [3], -0.169; in assay [4], -0.145; in [5], -0.676; in assay [6], 0.0863. For the same compound, the composite z-score with Sam68 (KHDRBS1) came to 0.059; in assay [7], 0.14; in assay [8], 0.0293; in assay [9], 0.0906; in assay [10], 0.272; in assay [11] it was 0.0171. Moreover, the composite z-score was 0.108 in [12]; 0.0806 in [13]; 0.437 in [14]; 0.003 in the assay on Lefty1; -0.477 in assay [16]. For the same compound, the composite Z-score in assay [1] is -0.0363 (inactive). The z-score is -0.405 in [15] and 0.534 (inactive) in assay [17].
